In all, about 140,000 compounds went through this assay and about 1,700 (1.2%) were called active. What follows is part of a selection rich in actives, with near analogues and random picks from the rest. A number with no mark means an inactive call.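 Rule for the calls: active = viability at or below a set limit, 4 SD under the median of all tested compounds (cut at about 3.7% in these data); inactive = the rest.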
Assay: viability loss in PTEN-deleted colon tumor cells – cell-based, HCT116, CellTiter-Glo, primary screen (AID 827);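 note: PTEN knockout HCT116 line with beta catenin targeted HCT116 as companion control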
Conditions: HCT116 PTEN-null viability, 60 h, at 10 µM, stronger effect = lower value

Structure (SMILES) | viability
COc1cccc(NC(=O)Cc2ccc(C)cc2)c1 | 113%
CCOc1cc(/C=N/NC(=O)OC)ccc1OCCSc1ccc(Cl)cc1 | 93.7%
COC(=O)c1cc(C(=O)N(Cc2ccccc2)c2ccccn2)cc([N+](=O)[O-])c1 | 94.2%
COc1cccc2cc(C(=O)N(C)C)c(=O)oc12 | 1.64% (active)
CC(C)Nc1nnc(SCC(=O)c2c[nH]c3ccccc23)s1 | 87.3%
CC(C[N+](C)(C)C)OC(N)=O (stereo not drawn) | 1.03% (active)
CC(Sc1nnc2c(n1)C1CCC2(C)C1(C)C)C(=O)Nc1ccccc1 (stereo not drawn) | 87.5%
O=C(Nc1ccc2ccccc2c1)/C(=C\c1ccc2c(c1)OCO2)NC(=O)c1ccco1 | 95.8%
CCCC(=O)Nc1ccc(C(=O)N/N=C/c2ccc[nH]2)cc1 | 80.1%
CCOC(=O)c1ccccc1NS(=O)(=O)c1ccc(OC)cc1 | 15.6%
COc1ccc(C(=O)O/N=C(\N)Cc2ccc(Cl)cc2Cl)cc1OC | 69.4%
O=C(NNc1c2ccccc2nc2ccccc12)c1cc2ccccc2cc1O | 2.39% (active)
Cc1ccc(-n2c(SCC(=O)N/N=C/C=C/c3ccccc3[N+](=O)[O-])nc3ccccc3c2=O)cc1 | 85.4%
O=C(c1c(Cl)nc2sccn12)N1CCCc2ccccc21 | 81.7%
CCCc1cc(=O)[nH]c(SCC(=O)N2CCN(S(=O)(=O)c3ccc(C)cc3C)CC2)n1 | 93%
O=C(O)c1ccccc1-c1ccccc1C(=O)Nc1cccc2ccccc12 | 96%
CN(Cc1ccccc1)Cc1ccccc1F | 101%
S=C(NCc1ccc(Cl)cc1)NC12CC3CC(CC(C3)C1)C2 | 2.95% (active)
COc1ccc(CC(=O)Nc2ccc(-c3nnc(-c4ccc(C)cc4)o3)cc2)cc1 | 2.56% (active)
CCC(=O)Nc1ccc(C(=O)Nc2ccc3c(c2)C(=O)N(CC2CCCO2)C3=O)cc1 (stereo not drawn) | 107%
Cc1ccc(C(CC(=O)O)Nc2nc(N3CCCCC3)nc(N3CCCCC3)n2)cc1 (stereo not drawn) | 99.5%
COC(=O)Cc1csc(/N=C/c2c(O)n(-c3cccc(C(F)(F)F)c3)c(=O)c3ccccc23)n1 | 47.7%
O=C1/C(=C\c2cccnc2)CN(Cc2ccccc2)C/C1=C\c1cccnc1 | 1.06% (active)
COc1ccc(C(=O)CSc2nnc(NC(=O)C3CC(=O)N(c4cccc(OC)c4)C3)s2)cc1 (stereo not drawn) | 94.8%

Structure (SMILES) | viability
CCOc1ccc2nc(Cl)c(C3CC(c4ccccc4)=NN3C(=O)c3cccs3)cc2c1 (stereo not drawn) | 1.17% (active)
COc1ccc(NC(=O)/C(Cl)=C(/Cl)S(=O)Cc2ccc(C)cc2)cn1 (stereo not drawn) | 0.92% (active)
CCCN=C1NC(=O)C(CC(=O)NCCc2ccc(OC)c(OC)c2)S1 (stereo not drawn) | 96.5%
CCCC(O)(CCC)C(=O)NN(C(=O)CCl)c1cccc(C)c1 | 32.7%
CCn1c(=O)cc(SCC(=O)NCCC2=CCCCC2)c2ccccc21 | 91.3%
Cn1cc(/C=C/c2nc3ccccc3c(=O)n2-c2cccc([N+](=O)[O-])c2)c2ccccc21 | 62.3%
COc1cccc2c1CCC(NC(C)=O)C2=O (stereo not drawn) | 86%
C=CCc1cccc2cc(C(=O)OCC)c(=O)oc12 | 104%
S=c1[nH]nc(-c2cccnc2)n1/N=C/C(Cl)=C\c1ccccc1 | 8.01%
CCCCc1nc(NCCN)c(C#N)c2c1CSC(C)(C)C2 | 2.15% (active)
O=C(Cn1cnc2ccccc21)N/N=C/c1ccco1 | 97.9%
O=C(/C=C\c1cn(-c2ccccc2)nc1-c1cccs1)N1CCOCC1 | 67.3%
COc1ccc(N2C(=O)C(CC(=O)Nc3ccc(F)cc3)N(CCc3cccs3)C2=O)cc1 (stereo not drawn) | 84.4%
CC(NC(=O)c1cccc2ccccc12)c1ccc2c(c1)CCCC2 (stereo not drawn) | 25.1%
CCO/N=C(/C)c1c(O)cc(-c2ccccc2)n(-c2ccccc2)c1=O | 103%
CC1CCN(C(=S)NC2CC3CCC2C3)CC1 (stereo not drawn) | 95.9%
CCC1CCc2c(sc(NC(C)=O)c2C#N)C1 (stereo not drawn) | 95.5%
O=c1[nH]n(-c2cccc(Cl)c2)c2ncccc12 | 95.2%
CC(=O)NCCC(=O)Nc1nc(C)c(Cc2ccc3c(c2)OCO3)s1 | 99.8%
CC(C)(C)CC(C)(C)NCC(O)COCCOc1ccc(Br)cc1 (stereo not drawn) | 1.74% (active)
N#C/C(=C/c1cccc([N+](=O)[O-])c1)c1nnc2n1CCCCC2 | 30.1%
N=c1c2c(-c3ccccc3)c(-c3ccccc3)oc2ncn1Cc1ccco1 | 54.2%
O=C(c1cccs1)N1CCN(Cc2ccc3c(c2)OCO3)CC1 | 94.4%
O=C(/C=C/c1ccccc1[N+](=O)[O-])NCC1CCCO1 (stereo not drawn) | 102%

Structure (SMILES) | viability
O=C(NCCN1CCN(Cc2ccccc2)CC1)c1cc2c(=O)[nH]c3ccccc3c2s1 | 2.62% (active)
Cc1cc(C(=O)N/N=C/c2cc([N+](=O)[O-])cc(C)c2O)n[nH]1 | 83%
Cc1cc(-c2n[nH]c(=S)n2/N=C/C(Br)=C/c2ccccc2)n[nH]1 | 1.39% (active)
Cc1ccccc1C(CC(=O)c1cccs1)C(C#N)C#N (stereo not drawn) | 3.71% (active)
COc1ccc(NS(=O)(=O)c2ccc(NC(=S)NC(=O)/C=C/c3ccc(C)cc3)cc2)nn1 | 94.4%
OCCCN1c2ccccc2Nc2nnc(-c3ccccc3)cc21 | 53.1%
COc1ccc(/C=C(/NC(=O)c2ccc(C)cc2)c2nc3ccccc3[nH]2)cc1OC | 99.4%
CSc1nc(N)c(C#N)c(-c2ccccc2Cl)c1C#N | 86.3%
CCCc1nc2c([nH]1)C(c1cccnc1)C(C#N)=C(N)O2 (stereo not drawn) | 98.7%
O=C(Nc1ccccc1F)c1ccccc1-c1ccccc1 | 87%
COc1cccc2cc(C(=O)N3CCN(C(=O)c4ccccc4)CC3)c(=O)oc12 | 87.7%
CCCCCCc1cc2cc(-c3nnc(-c4ccccc4)o3)c(=O)oc2cc1O | 1.84% (active)
O=C(Cn1c(-c2ccccn2)nc2ccccc21)NCCN1CCOCC1 | 102%
COC(=O)CN1C(=S)N(c2ccccc2)C(=O)C1CC(=O)Nc1ccc(Cl)cc1 (stereo not drawn) | 91.3%
CCOC(=O)C1=C(C)Nc2nc3ccccc3n2C1c1cccs1 (stereo not drawn) | 90.1%
Cc1ccc(C2=N/C(=C\c3ccc(OS(=O)(=O)c4ccc(C)cc4)cc3)C(=O)O2)cc1 | 92.6%
Cc1ccc(Oc2cc(NC(=O)CCCn3nc(C)c([N+](=O)[O-])c3C)cc([N+](=O)[O-])c2)cc1 | 71.1%
CCOc1ccc(C(=O)NC(=S)Nc2ccc(N3CCOCC3)c(Cl)c2)cc1[N+](=O)[O-] | 70.2%
Cn1cc(C(=O)NCc2ccccc2F)cn1 | 102%
COc1ccc(C(CCNCc2ccccc2F)c2ccc(F)cc2)cc1 (stereo not drawn) | 10.1%
CCOc1cc(N2CCOCC2)c(OCC)cc1NC(=O)COc1cccc2cccnc12 | 3.59% (active)
COc1ccc(NC(=O)c2nc(-n3nc(C)cc3C)ccc2Cl)cc1Cl | 72.5%
O=C(CN1C(=O)C2C3CCC(C3)C2C1=O)Oc1ccc2ccccc2c1 (stereo not drawn) | 86%
CC(C)Nc1nnc(SCC(=O)/C=C2\N(C)c3ccccc3C2(C)C)s1 | 79%

Structure (SMILES) | viability
C/C(=N/NC(=O)C1COc2ccccc2O1)c1ccco1 (stereo not drawn) | 96.5%
C/C(O)=C\c1nc(=O)c2c(C)cc(C)nc2n1-c1ccccc1 | 2.19% (active)
Cc1cccc(OCC(=O)NC(=S)Nc2ccccc2N2CCOCC2)c1 | 99.9%
Cc1[nH]n(-c2ccc(Cl)cc2)c(=O)c1/C=N/n1c(C)nc2ccccc2c1=O | 33.6%
Cc1nc(C)c(C(=O)Nc2cccc(C)c2C)o1 | 109%
CCOC(=O)CN(Cc1ccc(OC)c(OC)c1)S(=O)(=O)c1ccc(OC)cc1 | 96.9%
Cc1c(C2=CCN(S(=O)(=O)c3ccc(Cl)cc3)CC2)c2ccccc2n1C | 74%
COc1ccc(OC)c(C2C3=C(N=c4s/c(=C\c5cccc(O)c5)c(=O)n42)c2ccccc2CC3)c1 (stereo not drawn) | 3.19% (active)
COC(=O)c1ccc(C(=O)OC)c(NC(=S)N2CCN(c3cc(Cl)ccc3C)CC2)c1 | 90.3%
COC(=O)N/N=C/c1ccc(-c2ccc(Cl)c(Cl)c2)o1 | 68.4%
CC(=O)OC(C)C[N+](C)(C)C (stereo not drawn) | 98.9%
COc1cccc(CNCCc2c[nH]c3ccccc23)c1OCc1ccccc1F | 1.43% (active)
CCOc1ccc(C(=O)NC(=S)Nc2ccc(NC(=O)C(C)C)cc2)cc1[N+](=O)[O-] | 87.9%
CCCCC(C(=O)OCC(=O)c1ccc(OC)cc1)N1C(=O)c2ccccc2C1=O (stereo not drawn) | 97.5%
CCCSc1nc2[nH]ncc2c(=O)[nH]1 | 90.6%
CSc1nc2ccccc2cc1/C=C(\C#N)c1ccc(Cl)cc1Cl | 3.51% (active)
COc1ccc(CCC(=O)OCC(=O)Nc2ccc(C)c(S(=O)(=O)N(C)C)c2)cc1 | 96.3%
CCOC(=O)c1c(C)[nH]c(=S)c(C#N)c1-c1ccccc1 | 102%
CCc1ccccc1NC(=O)CN(C)C(=O)COc1ccc(C)nc1[N+](=O)[O-] | 95.3%
N#CCSc1nc2ccccc2c(=O)n1-c1ccccc1 | 90.5%
CNc1nc(Nc2ccc(C)c(Cl)c2)nc(N)c1[N+](=O)[O-] | 2.94% (active)

Source: PubChem BioAssay AID827 (SRMLSC, 2007)
